Most compounds without a hit are left out; they make up all but 4.1% or so of the library.
hgDAF-12 ag: activates the H. glycines DAF-12 receptor ligand-binding domain. HEK293 GAL4-hgDAF12 UAS-luciferase reporter, agonist luminescence; normalized to butyrate control. activation, % at 6.8 µM. 370,000 tested, 1.8% active;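 active means activation above a cutoff set at the mean of all screened compounds plus 3 SD, cut at about 10% in these data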
DAX1 inh-1: blocks DAX1 repression of SF-1 activated StAR promoter; HEK293T StAR-luciferase reporter, SF-1/DAX-1 repression relief; inhibition, % at 6.8 µM; 370,000 tested, 1.1% active; AID 652010;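 active means inhibition above the mean over all tested compounds plus 3 SD, cut at about 3.6% in these data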;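 further: higher inhibition means more luminescence from relief of DAX-1 repression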
ssDAF-12 act: activators of S. stercoralis DAF-12 nuclear receptor. HEK293 ssDAF-12/GRIP1 lit1-tk-luc reporter, luminescence; % of 3 µM dafachronic acid response. activation, % at 6.8 µM. 370,000 tested, 1% active. AID 652126;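 active means activation above the mean over all tested compounds plus 3 SD, cut at about 0.9% in these data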
DAX1 inh-2: inhibitors of human orphan nuclear receptor DAX1 (NR0B1); P51843; HEK293 Gal4-DAX1 luciferase reporter, luminescence; inhibition, % at 6.75 µM; 340,000 tested, 0.99% active; AID 504766;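 active means inhibition above the mean over all tested compounds plus 3 SD, cut at about 4.2% in these data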;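 further: inhibition shows as a rise in luminescence from relieved DAX1 repression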
Target sequence (P51843 207-470 limits assumed): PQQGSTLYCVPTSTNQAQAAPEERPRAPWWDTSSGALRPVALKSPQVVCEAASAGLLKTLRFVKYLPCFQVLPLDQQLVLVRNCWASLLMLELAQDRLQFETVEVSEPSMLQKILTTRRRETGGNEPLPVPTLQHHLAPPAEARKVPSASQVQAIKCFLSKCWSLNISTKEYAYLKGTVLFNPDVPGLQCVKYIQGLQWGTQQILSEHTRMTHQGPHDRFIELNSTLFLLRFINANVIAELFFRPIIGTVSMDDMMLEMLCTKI
hcDAF-12 act: activates DAF-12 receptor from parasite H. contortus; HEK293 hcDAF-12 lit1-tk-luc reporter, luminescence; 0% DMSO, 100% Δ7-dafachronic acid; 370,000 tested, 1.4% active; AID 652067; activation, % at 6.8 µM;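 active means activation above the mean of all tested compounds plus 3 SD, cut at about 5.5% in these data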
Of the large screens only hits and unclear results are named; the others gave an inactive call.

C1C2CC3C1C3C2=NN=C1C2CC3C(C2)C13	none (no result: DAX1 inh-2)
O=C(NCC1CC1)C1Cc2c(-c3ccccc3Oc3ccccc3)ccnc2O1 (stereo not drawn)	none (no result: DAX1 inh-2)
CC(C)N(C(=S)Nc1cccc(S(=O)(=O)N(C)C)c1)c1ccccc1	none
CCCCNC(=O)C(NC(=O)c1ccc(C(F)(F)F)cc1)C(=O)c1ccccc1 (stereo not drawn)	ssDAF-12 act 2.4 (no result: DAX1 inh-2)
Cc1cccc(S(=O)(=O)Nc2nc3ccccc3nc2NCC2CCCO2)c1 (stereo not drawn)	none
O=C(Nc1ccc2nccnc2c1)Nc1ccccc1Cl	hgDAF-12 ag 11
COc1ccc(S(=O)(=O)N(C)C[C@H]2Oc3ccc(NC(=O)Nc4ccc(C(F)(F)F)cc4)cc3C(=O)N([C@H](C)CO)C[C@@H]2C)cc1	none
Cc1ccc2[nH]c(O)c(N=Nc3ccccc3C)c2c1	none
COc1cccc(-c2ccc(=O)n(CC(=O)NCCN3CCOCC3)n2)c1	ssDAF-12 act 0.9
Oc1[nH]c2ccccc2c1N=Nc1ccc(F)cc1	hgDAF-12 ag 11.8
Cc1nn2c(-c3ccco3)nnc2c2ccccc12	hcDAF-12 act 5.9
CCCCOC(=O)c1ccc(NC(=O)c2ccoc2C)cc1	hgDAF-12 ag 11.6
CCCc1cc(=O)[nH]c(SCCN2C(=O)c3ccccc3C2=O)n1	DAX1 inh-2 5.5
CCOC(=O)CC[C@@]1(C(=O)OCC)C[C@@H](CC(=O)NCc2cccc3ccccc23)C(=O)N2CCCC=C21	none (no result: DAX1 inh-2)
CC(OC(=O)Cn1[nH]c(=O)c2ccccc2c1=O)C(=O)Nc1cccc(Cl)c1 (stereo not drawn)	DAX1 inh-2 4.2
COc1ccc(C(=O)COC(=O)c2cc(=O)[nH]c3ccccc23)c(OC)c1	ssDAF-12 act 1.0
COC(=O)c1sc(N2C(=O)c3oc4ccccc4c(=O)c3C2c2cccc(O)c2)nc1C (stereo not drawn)	none
CC(=O)OC[C@@H]1CN(Cc2ccccc2)C[C@H](n2cnc3c(Nc4ccccc4)ncnc32)O1	none (no result: DAX1 inh-2)
Cc1ccc(S(=O)(=O)Nc2nc3ccccc3nc2NCC2CCCO2)cc1C (stereo not drawn)	DAX1 inh-2 4.5
CC(C)NC(=O)CN(Cc1ccc(F)cc1)C(=O)CCC(=O)Nc1ccccn1	none
COc1ccc(C(=O)[C@H]2[C@H]3C(=O)N(c4ccc(C)cc4)C(=O)[C@H]3C3C=CC=NN32)cc1 (stereo partly drawn)	none (no result: DAX1 inh-2)
C(=N\Nc1nc(Nc2ccccc2)nc(N2CCOCC2)n1)/c1c[nH]c2ccccc12	none (no result: DAX1 inh-2)
O=C(CCc1ccc(S(=O)(=O)NC2CCCCC2)cc1)NCc1cccnc1	none
CSc1cnn(CCC#N)c(=O)n1	ssDAF-12 act 1.2, hcDAF-12 act 6.0 (no result: DAX1 inh-2)
O=C(NCCCN1CCOCC1)c1ccc2nc(Cc3ccccc3F)oc2c1	DAX1 inh-1 4.2
Cc1cccc(-c2nnc(SCc3cccc4ccccc34)n2-c2ccc(Cl)cc2)c1	none (no result: DAX1 inh-2)
Cn1cccc1C(=O)C(=O)Nc1ccccc1C(F)(F)F	DAX1 inh-2 4.4
COc1ccc(C2CC(=O)C(c3ccc(Cl)c(Cl)c3)=CN2Cc2ccccc2)cc1 (stereo not drawn)	none (no result: DAX1 inh-2)
c1ccc(CNC2CC3CCC2C3)cc1 (stereo not drawn)	ssDAF-12 act 0.9
O=C1Nc2ccccc2C12OCCO2	none
CCCn1c(-c2cccc([N+](=O)[O-])c2)nc2c1c(=O)[nH]c(=O)n2Cc1ccccc1	DAX1 inh-2 6.4
Nc1nnc(-c2ccc(F)cc2)s1	none
COc1cc2ccccc2cc1C(=O)NCc1ccncc1	none
CC(C)CCn1c(CN2CCN(c3cccc(Cl)c3)CC2)nc2c1c(=O)n(C)c(=O)n2C	hgDAF-12 ag 12.8
Fc1ccc(-c2nc3c4ccccc4ccn3c2Cc2cccc(F)c2)cc1	hcDAF-12 act 5.6 (no result: DAX1 inh-2)
CCCN1Cc2cccc(C(=O)Nc3ccc4c(c3)OCCO4)c2C1=O	DAX1 inh-2 4.6
COc1cc2c(cc1/C=C/C(=O)O)OC(C)C2 (stereo not drawn)	none
COc1cccc(/C=N/NC(=O)CCNc2n[nH]c(=O)[nH]c2=O)c1OC	ssDAF-12 act 1.5
Cc1ccc2nc3c(c(N)c2c1)CCN3C	hcDAF-12 act 6.2
COc1ccc(NC(=O)CSc2nnc(-c3n[nH]c4c3CCC4)n2N)cc1OC	none (no result: DAX1 inh-2)
O=[N+]([O-])c1cccc(-n2nnnc2CNCc2ccccc2)c1	DAX1 inh-2 5.7
CCCOC(=O)c1ccc(NC(=O)c2ccoc2C)cc1	none
CCOC(=O)C1(Cc2ccccc2)CCN(Cc2ccnc3ccccc23)CC1	none (no result: DAX1 inh-2)
C=CC[C@H]1c2ccccc2[C@H]2N3N=Cc4ccccc4[C@H]3[C@H](CCCC)C(=O)N2N1C(=O)c1ccccc1	none (no result: DAX1 inh-2)
Cc1ccccc1-c1cc2c(c3c1ccn3C)C1CCC2O1 (stereo not drawn)	DAX1 inh-1 3.8 (no result: DAX1 inh-2)
COc1ccc(C(=O)NCC(=O)OCC(=O)Nc2sccc2C#N)cc1OC	ssDAF-12 act 1.1, DAX1 inh-2 6.4
COc1ncccc1-c1nnn(-c2ccccc2Br)n1	none
CN1CCN(c2ccc(NC(=O)c3sc4ccccc4c3Cl)cc2)CC1	hgDAF-12 ag 11
O=C(NC(Cc1c[nH]c2ccccc12)C(=O)OCC(=O)c1cccc2ccccc12)c1cccs1 (stereo not drawn)	hcDAF-12 act 6.1
c1cncc(-c2csc(-c3cccnc3)n2)c1	DAX1 inh-2 4.7
CC(=O)Nc1ccc(-c2nc3cc(Cl)ccc3o2)cc1	hgDAF-12 ag 10.8, DAX1 inh-2 5.5
O=C(Nc1ccc(N2CCOCC2)c(Cl)c1)c1c(F)c(F)c(F)c(F)c1F	none
CC1(C)ON=C(c2ccc(C(F)(F)F)cc2)NC1=O	none (no result: DAX1 inh-2)
O=c1oc2ccccc2n1Cc1cccc(Cl)c1	DAX1 inh-2 6.4
O=C(NC1CCCc2ccccc21)C1CCCC1 (stereo not drawn)	none
Nc1cc2sc(-c3ccc(C(=O)O)cc3)nc2cc1Cl	none
Cc1cc(/C=C(\C#N)C(=O)NC2CCCCCC2)c(C)[nH]1	none
COc1ccc(-c2nc3ccccn3c2CN2CCN(c3ccccc3F)CC2)cc1	DAX1 inh-2 4.4
C=CCn1c(SCC(C)=O)nnc1-c1ccc2ncccc2c1	DAX1 inh-2 4.9
O=C(Nc1ccc2[nH]ncc2c1)c1ccc(F)cc1	none
Cc1cc(C(=O)Nc2ccc(N3CCCCC3)cc2)no1	hgDAF-12 ag 11
C#CCNC(=O)C[C@H]1C[C@@]2(C(=O)OC)C(=C[C@H](C(C)C)O[C@@H]2C2CC2)N(Cc2ccc3c(c2)OCO3)C1=O	none (no result: DAX1 inh-2)
CC1=C(C(=O)Nc2ccccn2)C(c2ccc(Cl)cc2)NC(=S)N1 (stereo not drawn)	none
COC(=O)[C@@H]1[C@H](O[Si](C)(C)C(C)(C)C)C2OC2C[C@H]1S(=O)(=O)c1ccccc1 (stereo partly drawn)	none (no result: DAX1 inh-1, DAX1 inh-2)
Cc1ccc(Cc2c(-c3ccc(C#N)cc3)nc3c(C)cc(Br)cn23)cc1	ssDAF-12 act 1.0 (no result: DAX1 inh-2)
COc1cccc2cc(-c3nc(-c4cccs4)cs3)c(=O)oc12	none
O=C(Nc1nc2ccccc2[nH]1)C12CC3CC(CC(C3)C1)C2	hcDAF-12 act 5.8
Clc1cccc(CSc2ncnc3sc4c(c23)CCCC4)c1	none (no result: DAX1 inh-2)

Compound activity deposited in PubChem by The Scripps Research Institute Molecular Screening Center.
